SENP6 block – SENP6 protease inhibitors, primary screen, biochemical, luminescence, uHTS; Sentrin-specific protease 6 (Homo sapiens), Q9GZR1; Recombinant SENP6 catalytic domain, aminoluciferin luminescence; inhibition, % at 10 µM; actives 1.8% (n = 330,000);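 active means inhibition above about 50% at the single tested dose, limit read from the data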;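 further: plate controls were DMSO wells with enzyme for no effect and DMSO wells lacking enzyme for full effect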
Target sequence (Q9GZR1 628-1112 limits assumed): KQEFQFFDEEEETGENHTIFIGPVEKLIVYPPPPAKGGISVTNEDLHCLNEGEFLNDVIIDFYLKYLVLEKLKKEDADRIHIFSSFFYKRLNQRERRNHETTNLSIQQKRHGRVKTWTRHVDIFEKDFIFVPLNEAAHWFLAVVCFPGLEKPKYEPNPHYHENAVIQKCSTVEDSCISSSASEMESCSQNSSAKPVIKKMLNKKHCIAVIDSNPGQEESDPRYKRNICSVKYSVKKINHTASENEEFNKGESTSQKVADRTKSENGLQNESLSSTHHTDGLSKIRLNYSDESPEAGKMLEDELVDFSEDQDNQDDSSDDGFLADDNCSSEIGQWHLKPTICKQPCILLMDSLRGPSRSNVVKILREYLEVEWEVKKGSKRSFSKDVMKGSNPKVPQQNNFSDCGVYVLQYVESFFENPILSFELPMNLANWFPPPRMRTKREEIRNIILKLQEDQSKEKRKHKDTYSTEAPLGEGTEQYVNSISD
SENP8 block-1 – human SENP8 protease inhibitors, primary screen, biochemical, fluorescence, Nedd8 protein substrate, uHTS; recombinant SENP8; inhibition, % at 20 µM; Sentrin-specific protease 8 (Homo sapiens), Q96LD8; actives 0.64% (n = 360,000); in the data active means inhibition mostly above about 40%, no sharp cut-off; inactive means mostly below about 27%
SENP8 block-2 – SENP8 protease inhibitors, primary screen, biochemical, luminescence; Sentrin-specific protease 8 (Homo sapiens), Q96LD8; purified SENP8, Z-RLRGG-aminoluciferin cleavage; inhibition, % at 10 µM; actives 1.2% (n = 330,000); in the data active means inhibition above about 50%
TRAIL sens C8 – viability loss with TRAIL in NB7+C8 cells, primary screen, TRAIL sensitizer project, cell-based, ATPlite luminescence | inhibition (viability loss, TRAIL sensitization), % at 10 µM | actives 1% (n = 360,000);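 active means compounds causing at least 50% loss of cell viability in the single-dose screen, relative to plate controls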
PPC-1+TRAIL kill – compounds killing PPC-1 cancer cells with TRAIL present, primary screen, TRAIL potentiator project, ATPLite luminescence, uHTS. PPC-1 cells + TRAIL, ATPLite viability luminescence. cell killing (% activity), % at 4 µM or 5 µM. actives 0.41% (n = 220,000);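 active means cell killing above 50% in the first pass at 4 µM, then a duplicate retest at 5 µM averaging 50% or more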;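 further: plate controls were cells with TRAIL plus DMSO for no effect and medium-only wells lacking cells for full effect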
SENP7 inh – SENP7 protease inhibitors, primary screen, biochemical, luminescence, uHTS | Sentrin-specific protease 7 (Homo sapiens), Q9BQF6 | recombinant SENP7, Z-RLRGG-aminoluciferin luminescence, 40 min | inhibition, % at 5 µM | actives 1.5% (n = 330,000);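 active means inhibition above about 50% at the single test dose, limit read from the data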;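 further: plate controls were DMSO with enzyme for no effect and no enzyme buffer wells for full effect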
SENP8 confirm – SENP8 protease inhibitors, retest, confirmation, biochemical, luminescence, single concentration | shares compounds with SENP7 inh | Recombinant SENP8, Z-RLRGG-aminoluciferin luminescence, 60 min | inhibition, % at 12.5 µM | actives 40% (n = 6,200) | AID 488912, 2010;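 active means mean inhibition across replicates above about 50%, limit read from the data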
SENP6 conf – SENP6 protease inhibitors, confirmation, biochemical, luminescence, single concentration | actives 58% (n = 6,200) | shares compounds with SENP7 inh | recombinant SENP6, Z-RLRGG-aminoluciferin luminescence | inhibition, % at 12.5 µM
SENP7 confirm – SENP7 protease inhibitors, retest, confirmation, biochemical, luminescence, single concentration. shares compounds with SENP7 inh. recombinant SENP7, Z-RLRGG-aminoluciferin luminescence, 40 min. inhibition, % at 12.5 µM. actives 69% (n = 6,200). AID 488917, 2010
Casp3 SENP sel – caspase-3 protease inhibitors, confirmation, selectivity assay for SENP inhibitor project, biochemical, single concentration; shares compounds with SENP7 inh; actives 60% (n = 6,200); purified caspase-3, Z-DEVD-aminoluciferin luminescence, 60 min; AID 488918, 2010; inhibition, % at 12.5 µM;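 active means mean inhibition above about 50%, limit read from the data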;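 further: plate controls were enzyme with DMSO for no effect and wells without caspase-3 for full effect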
Luc interf – counter-screen for SENP inhibitors: luminescence interference; shares compounds with SENP7 inh; Pre-incubated SENP8/Z-RLRGG-aminoluciferin, luciferase luminescence interference; inhibition, % at 12.5 µM; actives 39% (n = 6,200); AID 488919;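 active means mean inhibition above about 50% when retested at one dose, limit read from the data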;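 further: plate controls were DMSO wells with completed reaction for no effect and substrate without enzyme for full effect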
* = called active by the depositor. A selection: hits, their analogues and other compounds. The true share with any hit is near 3%.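 How the source made its calls, unless noted: active means mean inhibition above about 50% in the one-dose retest (limit read from the data); inactive means the rest.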

What do the screens show for `CCN(CC)c1ccc(C=C2SC(=S)NC2=O)cc1`?
SENP8 block-1: 38; TRAIL sens C8: 17

How did Cc1c(O)ccc(/C=N/Nc2ncccc2[N+](=O)[O-])c1O do in these assays?
SENP6 block: 97*; SENP8 block-1: 27; SENP8 block-2: 96*; TRAIL sens C8: 39; SENP7 inh: 100*; SENP8 confirm: 67*; SENP6 conf: 77*; SENP7 confirm: 102*; Casp3 SENP sel: 75*; Luc interf: 25

Results for Cc1ccc(CN2CCN(CC(=O)N/N=C/c3ccccc3F)CC2)cc1 ?
SENP6 block: 55*; SENP8 block-1: 16; SENP8 block-2: 30; TRAIL sens C8: 21; PPC-1+TRAIL kill: 5; SENP7 inh: 5; SENP8 confirm: 11; SENP6 conf: 23; SENP7 confirm: 50; Casp3 SENP sel: 7; Luc interf: 2

What do the screens show for `CC(=O)N1CCCc2cc(S(=O)(=O)NC(C(=O)NC3CCCCC3)C(C)C)ccc21` (configuration not stated)?
SENP6 block: -18; SENP8 block-1: 11; SENP8 block-2: 2; TRAIL sens C8: -8; PPC-1+TRAIL kill: 15; SENP7 inh: 4

How did CC(=O)Nc1ccc(/C=C2/Sc3ccccc3C2=O)cc1 do in these assays?
SENP6 block: 66*; SENP8 block-1: -100; SENP8 block-2: 62*; TRAIL sens C8: 5; SENP7 inh: 94*; SENP8 confirm: 21; SENP6 conf: 21; SENP7 confirm: 34; Casp3 SENP sel: 34; Luc interf: 14

What do the screens show for `CSc1ccc(/C=N/NC(=O)c2cccs2)cc1`?
SENP6 block: 83*; SENP8 block-1: -385; SENP8 block-2: 74*; TRAIL sens C8: 30; PPC-1+TRAIL kill: 5; SENP7 inh: 88*; SENP8 confirm: 26; SENP6 conf: 66*; SENP7 confirm: 98*; Casp3 SENP sel: 86*; Luc interf: 85*

How did O=C1/C(=C\c2ccc3ccccc3c2)CCCc2ccccc21 do in these assays?
SENP6 block: -15; SENP8 block-1: 19; SENP8 block-2: 22; TRAIL sens C8: 19; PPC-1+TRAIL kill: 20; SENP7 inh: 31

How did CC(C)C[C@H]1CN(CCCC[C@@H]2CNC(=O)C(=O)N2CCc2ccccc2)C(=O)C(=O)N1CCc1ccc(O)cc1 do in these assays?
SENP8 block-1: 12; TRAIL sens C8: 8

Results for CCC(Oc1ccccc1)C(=O)NCCOC (configuration not stated) ?
SENP6 block: -2; SENP8 block-1: 15; SENP8 block-2: 0; TRAIL sens C8: -6; PPC-1+TRAIL kill: 0; SENP7 inh: -2

What do the screens show for `Cc1cc(O)c2c(c1)C(=O)c1cc(O)cc(O)c1C2=O`?
SENP6 block: 97*; SENP8 block-1: 26; SENP8 block-2: 94*; TRAIL sens C8: 3; SENP7 inh: 80*; SENP8 confirm: 96*; SENP6 conf: 98*; SENP7 confirm: 102*; Casp3 SENP sel: 94*; Luc interf: 81*

Results for CCCN1CCN(C(=O)c2cc3c(s2)-c2ccccc2OC3)CC1 ?
SENP6 block: 71*; SENP8 block-1: -424; SENP8 block-2: 65*; TRAIL sens C8: 0; SENP7 inh: 56*; SENP8 confirm: 80*; SENP6 conf: 80*; SENP7 confirm: 92*; Casp3 SENP sel: 84*; Luc interf: 79*

What do the screens show for `COc1cccc(-n2c(CCn3nc(C)c([N+](=O)[O-])c3C)n[nH]c2=S)c1`?
SENP6 block: 0; SENP8 block-1: 3; SENP8 block-2: -2; TRAIL sens C8: 1; PPC-1+TRAIL kill: 15; SENP7 inh: 4

What do the screens show for `Cc1[nH]n(-c2ccc([N+](=O)[O-])cc2)c(=O)c1C=NCCN1CCN(C(=O)c2cccc(F)c2)CC1`?
SENP6 block: 90*; SENP8 block-1: 15; SENP8 block-2: 67*; TRAIL sens C8: 35; PPC-1+TRAIL kill: 22; SENP7 inh: 88*; SENP8 confirm: 9; SENP6 conf: 10; SENP7 confirm: 6; Casp3 SENP sel: 49; Luc interf: 57*

What do the screens show for `Cc1nc2c3cc(F)ccc3n(Cc3ccc(F)cc3)c2s1`?
SENP6 block: 9; SENP8 block-1: -10; SENP8 block-2: -3; TRAIL sens C8: -13; PPC-1+TRAIL kill: 12; SENP7 inh: -1

Results for Nc1c(-c2ccccc2)cnn1-c1cccc(Cl)c1 ?
SENP6 block: 90*; SENP8 block-1: 6; SENP8 block-2: 84*; TRAIL sens C8: 36; SENP7 inh: 94*; SENP8 confirm: 90*; SENP6 conf: 90*; SENP7 confirm: 99*; Casp3 SENP sel: 87*; Luc interf: 81*

Results for Cc1ccc2nc(N3C(=O)CNC3=S)sc2c1 ?
SENP6 block: 94*; SENP8 block-1: -26; SENP8 block-2: 91*; TRAIL sens C8: 32; PPC-1+TRAIL kill: 34; SENP7 inh: 89*; SENP8 confirm: -8; SENP6 conf: 92*; SENP7 confirm: 100*; Casp3 SENP sel: 95*; Luc interf: 27

Results for c1cncc(-c2csc(-c3cccnc3)n2)c1 ?
SENP6 block: -32; SENP8 block-1: 14; SENP8 block-2: -11; TRAIL sens C8: 2; SENP7 inh: -11

What do the screens show for `CCCCN(C)c1c(C)nc2ccc(C(=O)Nc3cc(-c4ccccc4)ccc3OC)cn12`?
SENP8 block-1: 9; TRAIL sens C8: 11

Screening results (PubChem)
